Targets with a hit are over-represented here; the source holds about 8,800 in all. About 0.5% of all pairs of compound and target were hits. Unmarked numbers belong to inactive results.
Key:
Experiment in all cases: log2 fold change, soluble protein after heating vs DMSO (PISA); higher = thermal stabilisation; K562 lysate, 10 uM; active = over 0.2 and 3.5 SD of the protein, either way, in both replicates (recomputed)
lapatinib = compound: CS(=O)(=O)CCNCc1ccc(-c2ccc3ncnc(Nc4ccc(OCc5cccc(F)c5)c(Cl)c4)c3c2)o1 [lapatinib]
In short: (§1)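 Pellets of K562 cells were dounce-homogenised in PBS pH 7.4 with 1 mM MgCl2, and the crude extract was held at 1 mg/mL protein for a 30 min treatment with 10 μM compound. Aliquots were heated for 3 min over 48°C-58°C and pooled before NP-40 was added to 0.5% at 4°C. The supernatant from 21,000xg for 90 min was quantified by TMTpro 16plex LC-MS/MS with channel sums equalised. Values are reported from duplicates as log-two fold change in thermal stability relative to solvent controls.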

pictilisib = compound: CS(=O)(=O)N1CCN(Cc2cc3nc(-c4cccc5[nH]ncc45)nc(N4CCOCC4)c3s2)CC1 [pictilisib]
In short: as §1

crizotinib = compound: C[C@@H](Oc1cc(-c2cnn(C3CCNCC3)c2)cnc1N)c1c(Cl)ccc(F)c1Cl [crizotinib]
In short: as §1

[1] = compound: C[C@H](C1=CC=C(C=C1)C(=O)NC2=C3C=CNC3=NC=C2)N
In short: as §1

duvelisib = compound: C[C@H](Nc1ncnc2nc[nH]c12)c1cc2cccc(Cl)c2c(=O)n1-c1ccccc1 [duvelisib]
In short: as §1

gandotinib = compound: Cc1cc(Nc2cc(CN3CCOCC3)c3nc(C)c(Cc4ccc(Cl)cc4F)n3n2)n[nH]1 [gandotinib]
In short: as §1

tozasertib = compound: Cc1cc(Nc2cc(N3CCN(C)CC3)nc(Sc3ccc(NC(=O)C4CC4)cc3)n2)n[nH]1 [tozasertib]
In short: as §1

doramapimod = compound: Cc1ccc(-n2nc(C(C)(C)C)cc2NC(=O)Nc2ccc(OCCN3CCOCC3)c3ccccc23)cc1 [doramapimod]
In short: as §1

bafetinib = compound: Cc1ccc(NC(=O)c2ccc(CN3CC[C@H](N(C)C)C3)c(C(F)(F)F)c2)cc1Nc1nccc(-c2cncnc2)n1 [bafetinib]
In short: as §1

[2] = compound: Cc1cccc(CC(=O)N2CCc3c2ccc(-c2cn(C)c4ncnc(N)c24)c3F)n1
In short: as §1

nilotinib = compound: Cc1cn(-c2cc(NC(=O)c3ccc(C)c(Nc4nccc(-c5cccnc5)n4)c3)cc(C(F)(F)F)c2)cn1 [nilotinib]
In short: as §1

[3] = compound: Cc1nc(Nc2n[nH]c3c2CN(C(=O)N[C@H](CN(C)C)c2ccccc2)C3(C)C)c2sccc2n1
In short: as §1

dasatinib = compound: Cc1nc(Nc2ncc(C(=O)Nc3c(C)cccc3Cl)s2)cc(N2CCN(CCO)CC2)n1 [dasatinib]
In short: as §1

[4] = compound: Cc1ncc(-c2ccnc(Nc3ccc(S(C)(=O)=O)cc3)n2)n1C(C)C
In short: as §1

[5] = compound: Cn1cc(-c2ccc3c(c2)CCN3C(=O)Cc2cccc(C(F)(F)F)c2)c2c(N)ncnc21
In short: as §1

quisinostat = compound: Cn1cc(CNCC2CCN(c3ncc(C(=O)NO)cn3)CC2)c2ccccc21 [quisinostat]
In short: as §1

tipifarnib = compound: Cn1cncc1[C@@](N)(c1ccc(Cl)cc1)c1ccc2c(c1)c(-c1cccc(Cl)c1)cc(=O)n2C [tipifarnib]
In short: as §1

[6] = compound: NC(=O)Nc1cc(-c2cccc(F)c2)sc1C(=O)N[C@H]1CCCNC1
In short: as §1

[7] = compound: NC(=O)c1cnc(N[C@@H]2CCCC[C@@H]2N)nc1Nc1cccc(-n2nccn2)c1
In short: as §1

[8] = compound: NC1(c2ccc(-c3nc4ccn5c(=O)[nH]nc5c4cc3-c3ccccc3)cc2)CCC1
In short: as §1

Sequence of UniProt O14965 (O14965 whole entry, looked up): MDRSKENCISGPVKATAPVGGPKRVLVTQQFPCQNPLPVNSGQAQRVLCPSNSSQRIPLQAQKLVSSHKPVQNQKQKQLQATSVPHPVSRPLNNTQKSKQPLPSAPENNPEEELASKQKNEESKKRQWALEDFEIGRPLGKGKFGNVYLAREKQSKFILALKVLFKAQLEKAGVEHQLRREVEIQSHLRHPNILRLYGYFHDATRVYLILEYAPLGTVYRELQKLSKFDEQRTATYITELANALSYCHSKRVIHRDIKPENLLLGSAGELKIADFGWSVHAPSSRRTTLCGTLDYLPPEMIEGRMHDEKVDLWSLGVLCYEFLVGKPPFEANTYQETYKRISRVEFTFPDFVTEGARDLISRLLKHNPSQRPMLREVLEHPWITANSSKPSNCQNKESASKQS
Sequence of UniProt Q14839 (Q14839 whole entry, looked up): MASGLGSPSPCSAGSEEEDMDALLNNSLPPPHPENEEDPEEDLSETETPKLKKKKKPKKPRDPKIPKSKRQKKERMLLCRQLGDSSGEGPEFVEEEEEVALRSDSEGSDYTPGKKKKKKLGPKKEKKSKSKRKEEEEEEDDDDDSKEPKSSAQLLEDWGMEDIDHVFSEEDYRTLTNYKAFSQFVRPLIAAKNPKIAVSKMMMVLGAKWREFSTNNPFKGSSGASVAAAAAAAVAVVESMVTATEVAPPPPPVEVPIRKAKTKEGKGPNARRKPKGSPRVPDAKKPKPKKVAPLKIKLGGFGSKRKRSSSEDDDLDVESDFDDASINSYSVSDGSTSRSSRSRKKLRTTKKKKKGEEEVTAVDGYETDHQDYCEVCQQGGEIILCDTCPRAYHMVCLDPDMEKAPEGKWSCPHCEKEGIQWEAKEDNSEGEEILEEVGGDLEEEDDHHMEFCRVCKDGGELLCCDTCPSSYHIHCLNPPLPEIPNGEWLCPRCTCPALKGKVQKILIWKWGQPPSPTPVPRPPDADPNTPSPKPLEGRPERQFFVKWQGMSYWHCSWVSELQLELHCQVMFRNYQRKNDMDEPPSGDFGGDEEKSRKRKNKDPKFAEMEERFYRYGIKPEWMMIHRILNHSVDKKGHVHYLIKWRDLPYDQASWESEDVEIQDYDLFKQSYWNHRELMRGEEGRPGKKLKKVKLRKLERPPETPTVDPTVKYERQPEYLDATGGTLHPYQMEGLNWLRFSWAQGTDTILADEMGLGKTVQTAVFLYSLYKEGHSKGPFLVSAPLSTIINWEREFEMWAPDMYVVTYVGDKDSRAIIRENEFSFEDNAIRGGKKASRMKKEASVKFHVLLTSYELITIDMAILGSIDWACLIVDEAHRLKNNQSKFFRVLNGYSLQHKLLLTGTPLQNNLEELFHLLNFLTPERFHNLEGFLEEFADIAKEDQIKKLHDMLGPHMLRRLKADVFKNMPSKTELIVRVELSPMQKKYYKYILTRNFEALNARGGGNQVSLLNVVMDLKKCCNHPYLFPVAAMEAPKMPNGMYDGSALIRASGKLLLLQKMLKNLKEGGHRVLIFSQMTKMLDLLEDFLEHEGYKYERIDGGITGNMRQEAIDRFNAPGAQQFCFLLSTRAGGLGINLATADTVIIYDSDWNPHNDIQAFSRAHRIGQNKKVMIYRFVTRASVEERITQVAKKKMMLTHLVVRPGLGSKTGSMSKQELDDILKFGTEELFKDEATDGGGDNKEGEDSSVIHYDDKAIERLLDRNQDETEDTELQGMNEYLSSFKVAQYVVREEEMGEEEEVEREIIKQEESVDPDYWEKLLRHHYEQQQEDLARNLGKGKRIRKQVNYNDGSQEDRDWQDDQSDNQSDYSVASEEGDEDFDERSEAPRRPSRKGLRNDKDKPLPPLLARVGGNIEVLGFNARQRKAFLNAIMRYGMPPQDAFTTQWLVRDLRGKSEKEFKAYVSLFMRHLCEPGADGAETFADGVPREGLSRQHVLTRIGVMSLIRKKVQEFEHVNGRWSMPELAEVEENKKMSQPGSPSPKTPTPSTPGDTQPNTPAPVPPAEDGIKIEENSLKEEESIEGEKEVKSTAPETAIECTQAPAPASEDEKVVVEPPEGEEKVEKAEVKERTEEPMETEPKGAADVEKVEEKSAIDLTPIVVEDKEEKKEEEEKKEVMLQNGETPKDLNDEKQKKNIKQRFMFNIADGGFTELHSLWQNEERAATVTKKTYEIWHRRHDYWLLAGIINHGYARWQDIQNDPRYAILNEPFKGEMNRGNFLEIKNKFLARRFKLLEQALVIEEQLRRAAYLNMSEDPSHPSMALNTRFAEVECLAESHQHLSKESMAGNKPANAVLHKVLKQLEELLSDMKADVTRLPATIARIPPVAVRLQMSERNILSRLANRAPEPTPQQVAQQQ
Sequence of UniProt P15313 (P15313 whole entry, looked up): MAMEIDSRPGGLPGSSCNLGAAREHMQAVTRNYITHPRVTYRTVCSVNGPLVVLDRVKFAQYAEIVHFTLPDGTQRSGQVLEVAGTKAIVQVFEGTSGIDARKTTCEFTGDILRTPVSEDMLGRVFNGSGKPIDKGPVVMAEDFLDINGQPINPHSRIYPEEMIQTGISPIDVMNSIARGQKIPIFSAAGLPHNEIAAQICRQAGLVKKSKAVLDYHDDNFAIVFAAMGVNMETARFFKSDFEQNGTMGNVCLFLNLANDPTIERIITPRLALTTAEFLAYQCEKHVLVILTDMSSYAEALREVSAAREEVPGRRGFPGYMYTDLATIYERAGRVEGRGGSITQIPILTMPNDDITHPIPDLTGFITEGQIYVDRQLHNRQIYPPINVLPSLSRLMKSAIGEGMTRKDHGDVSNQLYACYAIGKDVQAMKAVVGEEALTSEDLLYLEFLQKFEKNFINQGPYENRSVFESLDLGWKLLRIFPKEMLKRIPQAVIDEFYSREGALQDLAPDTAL
Sequence of UniProt P16152 (P16152 whole entry, looked up): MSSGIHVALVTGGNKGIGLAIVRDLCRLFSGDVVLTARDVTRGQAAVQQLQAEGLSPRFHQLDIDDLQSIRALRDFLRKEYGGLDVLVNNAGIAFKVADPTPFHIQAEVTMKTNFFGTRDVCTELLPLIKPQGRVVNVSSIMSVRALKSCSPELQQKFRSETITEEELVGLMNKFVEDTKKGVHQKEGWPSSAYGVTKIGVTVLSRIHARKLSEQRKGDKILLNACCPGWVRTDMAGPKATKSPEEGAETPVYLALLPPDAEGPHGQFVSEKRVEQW
Sequence of UniProt P21127 (P21127 whole entry, looked up): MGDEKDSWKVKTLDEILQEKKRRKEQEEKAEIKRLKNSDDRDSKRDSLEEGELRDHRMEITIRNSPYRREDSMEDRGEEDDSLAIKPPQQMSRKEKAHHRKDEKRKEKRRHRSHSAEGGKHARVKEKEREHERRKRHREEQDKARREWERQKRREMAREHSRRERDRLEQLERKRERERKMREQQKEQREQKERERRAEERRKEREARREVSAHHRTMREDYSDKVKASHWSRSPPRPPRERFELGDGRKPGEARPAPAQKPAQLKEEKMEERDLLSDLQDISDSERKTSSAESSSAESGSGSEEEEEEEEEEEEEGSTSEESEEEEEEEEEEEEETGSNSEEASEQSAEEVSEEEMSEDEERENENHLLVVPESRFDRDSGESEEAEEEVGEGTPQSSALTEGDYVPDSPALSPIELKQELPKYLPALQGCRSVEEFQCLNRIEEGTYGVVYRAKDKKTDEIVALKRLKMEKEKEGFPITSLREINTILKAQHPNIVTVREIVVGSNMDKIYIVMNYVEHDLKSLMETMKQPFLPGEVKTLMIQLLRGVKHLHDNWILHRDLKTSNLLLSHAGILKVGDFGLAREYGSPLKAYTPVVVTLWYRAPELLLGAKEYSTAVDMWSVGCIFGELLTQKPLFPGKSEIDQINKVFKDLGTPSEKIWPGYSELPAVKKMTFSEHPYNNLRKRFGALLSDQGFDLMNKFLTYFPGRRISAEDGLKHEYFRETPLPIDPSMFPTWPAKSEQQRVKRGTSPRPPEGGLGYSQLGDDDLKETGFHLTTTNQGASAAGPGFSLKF
Sequence of UniProt Q13042 (Q13042 whole entry, looked up): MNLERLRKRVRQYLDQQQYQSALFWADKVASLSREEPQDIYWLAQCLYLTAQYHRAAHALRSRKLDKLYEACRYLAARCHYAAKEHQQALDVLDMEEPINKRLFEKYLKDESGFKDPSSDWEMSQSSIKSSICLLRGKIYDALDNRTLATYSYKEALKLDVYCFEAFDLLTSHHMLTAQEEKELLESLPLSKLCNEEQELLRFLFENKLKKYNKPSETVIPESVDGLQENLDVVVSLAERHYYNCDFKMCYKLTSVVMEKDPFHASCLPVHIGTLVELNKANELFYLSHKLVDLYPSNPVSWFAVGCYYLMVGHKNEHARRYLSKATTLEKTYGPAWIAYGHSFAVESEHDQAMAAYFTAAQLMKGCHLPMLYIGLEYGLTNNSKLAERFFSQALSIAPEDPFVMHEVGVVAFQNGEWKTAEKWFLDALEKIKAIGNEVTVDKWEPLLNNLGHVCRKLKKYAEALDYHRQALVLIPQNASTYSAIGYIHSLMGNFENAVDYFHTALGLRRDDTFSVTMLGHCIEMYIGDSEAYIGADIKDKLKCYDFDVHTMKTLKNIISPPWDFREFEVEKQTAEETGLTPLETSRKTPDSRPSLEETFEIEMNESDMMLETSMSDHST
Sequence of UniProt Q9BYV8 (Q9BYV8 whole entry, looked up): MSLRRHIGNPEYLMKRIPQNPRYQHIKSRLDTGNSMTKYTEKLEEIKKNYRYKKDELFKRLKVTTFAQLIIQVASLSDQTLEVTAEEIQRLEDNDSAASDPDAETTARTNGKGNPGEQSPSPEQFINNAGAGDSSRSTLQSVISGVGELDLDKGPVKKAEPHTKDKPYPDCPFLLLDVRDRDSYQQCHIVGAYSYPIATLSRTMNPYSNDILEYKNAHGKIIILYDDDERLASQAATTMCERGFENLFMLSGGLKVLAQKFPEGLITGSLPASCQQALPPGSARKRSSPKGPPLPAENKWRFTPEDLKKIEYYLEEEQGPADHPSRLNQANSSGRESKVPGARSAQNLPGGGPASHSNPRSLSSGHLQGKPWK
Sequence of UniProt O15155 (O15155 whole entry, looked up): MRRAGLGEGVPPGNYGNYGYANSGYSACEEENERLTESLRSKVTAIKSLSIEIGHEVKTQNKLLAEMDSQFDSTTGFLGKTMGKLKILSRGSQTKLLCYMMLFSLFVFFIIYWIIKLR

Row | Target | log2 fold change (lapatinib) | log2 fold change (pictilisib) | log2 fold change (crizotinib) | log2 fold change [1] | log2 fold change (duvelisib) | log2 fold change (gandotinib) | log2 fold change (tozasertib) | log2 fold change (doramapimod) | log2 fold change (bafetinib) | log2 fold change [2] | log2 fold change (nilotinib) | log2 fold change [3] | log2 fold change (dasatinib) | log2 fold change [4] | log2 fold change [5] | log2 fold change (quisinostat) | log2 fold change (tipifarnib) | log2 fold change [6] | log2 fold change [7] | log2 fold change [8]
1 | CDK11B (UniProt P21127) | -0.017 | -0.006 | 0.461 (active) | -0.012 | 0 | 0.399 (active) | 0.02 | 0.031 | -0.042 | 0.007 | -0.006 | -0.015 | -0.028 | 0.087 | 0.068 | -0.023 | 0.01 | 0.018 | 0.009 | -0.018
2 | ATR (UniProt Q13535) | -0.036 | 0.408 (active) | -0.1 | -0.158 | 0.032 | 0.117 | 0.044 | 0.068 | -0.033 | 0.161 | -0.075 | 0.002 | 0.001 | 0.013 | 0.001 | -0.219 | -0.032 | 0.047 | 0.014 | -0.085
3 | ATP6V1B1 (UniProt P15313) | -0.028 | -0.028 | -0.035 | -0.232 | -0.001 | 0.099 | 0 | 0.042 | -0.044 | 0.129 | -0.024 | 0.029 | 0.034 | -0.045 | -0.021 | -0.029 | -0.036 | 0.01 | 0.019 | 0.008
4 | CBR1 (UniProt P16152) | 0.023 | -0.027 | 0.043 | -0.082 | -0.037 | 0.001 | 0.003 | -0.044 | 0.034 | 0.032 | 0.046 | 0.046 | 0.1 | 0.076 | -0.02 | 0.113 | -0.001 | -0.021 | -0.02 | 0.016
5 | BCAR1 isoform 6 (UniProt P56945) | -0.044 | 0.003 | 0.003 | 0.071 | 0.008 | -0.113 | 0.01 | -0.039 | -0.073 | -0.104 | -0.021 | -0.015 | 0.001 | -0.068 | 0.018 | 0.021 | -0.006 | 0.016 | -0.009 | 0.008
6 | CCNB2 (UniProt O95067) | -0.048 | -0.091 | -0.018 | -0.016 | 0.032 | -0.108 | 0.023 | 0.009 | -0.035 | 0.068 | -0.053 | 0.081 | -0.016 | 0.21 (active) | -0.046 | -0.081 | -0.029 | 0.012 | -0.038 | 0
7 | CBFA2T3 (UniProt O75081) | 0.041 | -0.038 | 0.013 | 0.017 | 0.006 | -0.001 | -0.014 | 0.007 | -0.007 | 0.05 | -0.018 | 0.02 | -0.026 | -0.019 | -0.008 | -0.07 | -0.047 | 0.043 | 0 | 0.001
8 | CHD4 isoform 2 (UniProt Q14839) | 0.003 | -0.004 | -0.007 | -0.05 | -0.038 | 0.005 | 0.011 | 0.021 | -0.05 | 0.05 | 0.006 | 0.008 | -0.011 | -0.006 | 0.015 | -0.038 | -0.008 | 0.031 | 0.01 | 0.001
9 | CDK5RAP2 (UniProt Q96SN8) | -0.182 | -0.04 | -0.035 | -0.032 | 0.023 | -0.092 | 0.024 | 0.003 | 0 | 0.084 | 0.024 | -0.009 | -0.002 | 0.056 | -0.015 | -0.081 | -0.011 | -0.006 | -0.104 | -0.001
10 | CDC16 (UniProt Q13042) | 0.016 | 0 | 0.009 | 0.047 | 0.011 | -0.095 | 0.06 | 0.014 | -0.039 | -0.057 | -0.013 | 0.023 | -0.012 | -0.027 | 0.019 | 0.01 | 0.017 | 0.024 | -0.019 | -0.014
11 | CAPN15 (UniProt O75808) | 0.063 | -0.046 | -0.047 | 0.004 | -0.022 | -0.033 | 0.042 | 0.106 | -0.003 | -0.01 | 0.018 | -0.045 | -0.124 | 0.014 | 0.007 | 0 | 0.04 | 0.025 | -0.08 | 0.054
12 | CHCHD1 (UniProt Q96BP2) | 0.025 | 0.001 | -0.069 | 1.33 (active) | 0.052 | -0.314 | -0.016 | 0.039 | 0.003 | -0.35 (active) | -0.09 | -0.023 | 0.084 | -0.043 | -0.097 | -0.174 | -0.03 | 0 | -0.023 | -0.019
13 | CEP41 (UniProt Q9BYV8) | -0.017 | 0.039 | 0.062 | 0.047 | -0.013 | 0.003 | 0.086 | 0.044 | -0.067 | 0.007 | 0.001 | 0.034 | 0.043 | -0.008 | -0.077 | -0.068 | -0.027 | -0.128 | 0.066 | 0.076
14 | CDC7 (UniProt O00311) | 0.112 | -0.067 | -0.024 | -0.335 (active) | -0.007 | 0.047 | -0.01 | 0.06 | 0.009 | 0.087 | -0.049 | 0.028 | 0.029 | 0.059 | 0.001 | -0.047 | -0.009 | 0.015 | -0.022 | -0.016
15 | BET1 (UniProt O15155) | -0.051 | -0.034 | -0.004 | -0.004 | 0.01 | -0.006 | 0 | 0.03 | -0.056 | 0.03 | 0.038 | 0.052 | -0.015 | -0.011 | 0 | 0.023 | -0.063 | -0.005 | -0.057 | -0.005
16 | CAPNS1 (UniProt U3KPR7) | -0.052 | -0.083 |  |  |  |  |  |  | -0.194 |  | -0.166 | -0.416 |  | 0.226 |  |  | 0.161 |  | -0.214 | 
17 | AURKA (UniProt O14965) | -0.101 | 0.112 |  | -0.071 | -0.006 | 1 (active) |  | -0.061 | -0.09 | -0.062 | -0.065 | 0.209 | 0.226 | 0.174 | 0.027 | -0.117 | -0.088 | 0.18 | -0.04 | -0.05
